Measured values taken from PubChem BioAssay (NCATS).
Records with an inconclusive call do not appear. Calls of active or inactive are those of the source. The call rests on the fitted dose curve.
Potency means the concentration at half of the fitted maximal effect.

Assay: Cell Viability - MRC5 (AID 434);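 further: cells exposed to compound for 40 hours at 37 °C; potency reflects cytotoxicity seen as loss of intracellular ATP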
Settings: MRC5 lung fibroblast viability, qHTS
In short: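 AC50 values come from Hill-equation fits of intracellular ATP loss, measured by CellTiter-Glo luminescence. Normal lung fibroblasts (MRC5) had 40 hr compound treatment at 37 C, normalized between DMSO and 100 uM tamoxifen.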
With `NCCc1ccc(O)cc1` the Potency was > 92 µM (inactive).
For `Oc1ccc(Cl)cc1`, the Potency was > 92 µM (inactive).
For `COP(=S)(OC)Oc1ccc(SC)c(C)c1`, the Potency was > 92 µM (inactive).
For `Nc1ccccc1`, the Potency was > 92 µM (inactive).
For `COC(=O)C(c1ccccc1)C1CCCCN1` (stereo not drawn), the Potency was > 92 µM (inactive).
For `C[C@]12CCC(=O)C=C1CC[C@@H]1[C@@H]2CC[C@]2(C)C(=O)CC[C@@H]12`, the Potency was > 92 µM (inactive).
For `CCOC(=O)CC(SP(=S)(OC)OC)C(=O)OCC` (stereo not drawn), the Potency was > 92 µM (inactive).
In the case of `O=P1(N(CCCl)CCCl)NCCCO1` (stereo not drawn), the Potency is reported as > 92 µM (inactive).
In the case of `CN1C[C@H](C(=O)N[C@]2(C)O[C@@]3(O)[C@@H]4CCCN4C(=O)[C@H](Cc4ccccc4)N3C2=O)C=C2c3cccc4[nH]cc(c34)C[C@H]21`, the Potency is reported as > 92 µM (inactive).
For `Nc1ccccc1C(=O)O`, the Potency was > 92 µM (inactive).
With `CC(C)NC(C)C` the Potency was > 92 µM (inactive).
With `CCC(C)(C)c1ccc(O)cc1` the Potency was > 92 µM (inactive).
For `C[C@]1(O)CC[C@H]2[C@@H]3CCC4=CC(=O)CC[C@]4(C)[C@@]3(F)[C@@H](O)C[C@@]21C`, the Potency was > 92 µM (inactive).
In the case of `CC(C)c1cccc(C(C)C)c1O`, the Potency is reported as > 92 µM (inactive).
In the case of `Clc1ccc(C(c2ccc(Cl)cc2)C(Cl)(Cl)Cl)cc1`, the Potency is reported as > 92 µM (inactive).
For `COc1cc(OC)c(OC)cc1C=O`, the Potency was > 92 µM (inactive).
For `C[C@]12CCC(=O)C=C1CC[C@@H]1[C@@H]2CC[C@@]2(C)[C@H]1CC[C@]2(C)O`, the Potency was > 92 µM (inactive).
For `CCCC(C)(COC(N)=O)COC(N)=O`, the Potency was > 92 µM (inactive).

Assay: Cell Viability - SK-N-SH (AID 435)
Settings: SK-N-SH neuroblastoma cell viability qHTS
In short: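 qHTS cytotoxicity: CellTiter-Glo ATP luminescence after 40 h compound exposure of human neuroblastoma SK-N-SH cells at 37 °C. AC50 derived by Hill-equation fitting, with DMSO as basal and 100 uM tamoxifen as full inhibition.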
In the case of `NCCc1ccc(O)cc1`, the Potency is reported as > 92 µM (inactive).
For `Oc1ccc(Cl)cc1`, the Potency was > 92 µM (inactive).
In the case of `COP(=S)(OC)Oc1ccc(SC)c(C)c1`, the Potency is reported as > 92 µM (inactive).
With `Nc1ccccc1` the Potency was > 92 µM (inactive).
For `COC(=O)C(c1ccccc1)C1CCCCN1` (stereo not drawn), the Potency was > 92 µM (inactive).
For `C[C@]12CCC(=O)C=C1CC[C@@H]1[C@@H]2CC[C@]2(C)C(=O)CC[C@@H]12`, the Potency was > 92 µM (inactive).
With `O=P1(N(CCCl)CCCl)NCCCO1` (stereo not drawn) the Potency was > 92 µM (inactive).
For `CN1C[C@H](C(=O)N[C@]2(C)O[C@@]3(O)[C@@H]4CCCN4C(=O)[C@H](Cc4ccccc4)N3C2=O)C=C2c3cccc4[nH]cc(c34)C[C@H]21`, the Potency was > 92 µM (inactive).
With `Nc1ccccc1C(=O)O` the Potency was > 92 µM (inactive).
For `CC(C)NC(C)C`, the Potency was > 92 µM (inactive).
In the case of `CCC(C)(C)c1ccc(O)cc1`, the Potency is reported as > 92 µM (inactive).
For `C[C@]1(O)CC[C@H]2[C@@H]3CCC4=CC(=O)CC[C@]4(C)[C@@]3(F)[C@@H](O)C[C@@]21C`, the Potency was > 92 µM (inactive).
For `CC(C)c1cccc(C(C)C)c1O`, the Potency was > 92 µM (inactive).
For `COc1cc(OC)c(OC)cc1C=O`, the Potency was > 92 µM (inactive).
In the case of `CCCC(C)(COC(N)=O)COC(N)=O`, the Potency is reported as > 92 µM (inactive).
